Test results from PubChem BioAssay (EPA / NIEHS).
Calls of active or inactive are those of the source. Rule for the calls: active = hit-call score of the fitted dose curve at least 0.9, where 1 is the maximum; inactive = score below 0.9. Peptide text beside a SMILES is read from it.

Legend:
[1] = molecular target: Nuclear respiratory factor 1 (Homo sapiens) (UniProt Q16656); test: ATG_NRF1_CIS: Attagene CIS-FACTORIAL HepG2 Assay for human Nuclear Respiratory Factor 1 (NRF1) Orphan Gene (AID 2282987); details: HepG2 NRF1 cis-element reporter, Attagene multiplex; actives raise or lower the signal
In short: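 Endogenous NRF1-driven reporter transcription in transfected HepG2 cells after 24 h treatment. Readout: RT-PCR products, 6-FAM labelled and resolved by capillary electrophoresis; changes fitted both directions relative to DMSO.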

[2] = ATG_NFI_CIS: Attagene CIS-FACTORIAL HepG2 Assay for human Nuclear Factor I (NFI) (AID 2282989); details: HepG2 cis-regulatory reporter, NFI response element transcription; actives raise or lower the signal
In short: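 Read-out: reporter mRNA via RT-PCR plus capillary electrophoresis with fluorescence detection. Transiently transfected HepG2 (endogenous TF activity on cis promoters), 24 h compound exposure; gain or loss of signal fitted against DMSO.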

[3] = molecular target: Myc proto-oncogene protein (Homo sapiens) (UniProt P01106); test: ATG_Myc_CIS: Attagene CIS-FACTORIAL HepG2 Assay for human Myelocytomatosis (Myc) Proto-Oncogene Transcription Factor (AID 2282990); details: HepG2, Attagene cis-reporter transcription factor activity; actives raise or lower the signal
In short: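 Transiently transfected HepG2 cells bearing cis-promoter reporter units for endogenous transcription factors; 24 h exposure. Reporter mRNA measured by RT-PCR, 6-FAM primer extension, HpaI cut and capillary electrophoresis; bidirectional fit relative to DMSO.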

[4] = ATG_NF_kB_CIS: Attagene CIS-FACTORIAL HepG2 Assay for human Nuclear Factor Kappa B (NF-kB) (AID 2282991); details: HepG2 Attagene cis-factorial NF-kB reporter mRNA; actives raise or lower the signal
In short: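 Readout is reporter transcript level, gain or loss versus DMSO, measured 24 h post-dose via RT-PCR, fluorescent labelling and capillary electrophoresis. Human HepG2 liver cells carried transiently transfected CIS reporter constructs reflecting endogenous factors.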

[5] = ATG_NRF2_ARE_CIS: Attagene CIS-FACTORIAL HepG2 Assay for human Nuclear Factor Erythroid 2 Related Factor 2 (NFR2) response to Antioxidant Response Elements (ARE) (AID 2282992); details: HepG2 Attagene ARE/NRF2 reporter, transcription factor activity; actives raise or lower the signal;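 for AC50: reporter mRNA level measured by RT-PCR and capillary electrophoresis fluorescence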
In short: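 Readout: reporter mRNA quantified by RT-PCR plus FAM-labelled primer extension, HpaI digestion and capillary electrophoresis, 24 h after dosing transfected HepG2 cells. Gain or loss of signal is fitted bidirectionally against DMSO baseline.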

[6] = ATG_Oct_MLP_CIS: Attagene CIS-FACTORIAL HepG2 Assay for human Octamer-Binding Transcription Factor (Oct) (AID 2282993); details: HepG2 Attagene cis-factorial Oct reporter, mRNA; actives raise or lower the signal
In short: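 Read-out: reporter mRNA via RT-PCR plus capillary electrophoresis of 6-FAM-labelled fragments. Transiently transfected HepG2, 24 h exposure, endogenous TF activity on cis elements. Gain or loss of signal fitted relative to DMSO.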

[7] = molecular target: Cellular tumor antigen p53 (Homo sapiens) (UniProt P04637); test: ATG_p53_CIS: Attagene CIS-FACTORIAL HepG2 Assay for human p53 Transcription Factor (AID 2282994); details: HepG2 p53 cis-element reporter, Attagene mRNA; actives raise or lower the signal
In short: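 Read-out: reporter mRNA by RT-PCR plus capillary electrophoresis with fluorescence detection. Human HepG2 liver cells carried transfected multi-reporter cis-element constructs, dosed 24 h. Gain or loss of signal fitted bidirectionally against DMSO control.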

Sequence of Nuclear respiratory factor 1 (Homo sapiens) (Q16656 whole entry, looked up): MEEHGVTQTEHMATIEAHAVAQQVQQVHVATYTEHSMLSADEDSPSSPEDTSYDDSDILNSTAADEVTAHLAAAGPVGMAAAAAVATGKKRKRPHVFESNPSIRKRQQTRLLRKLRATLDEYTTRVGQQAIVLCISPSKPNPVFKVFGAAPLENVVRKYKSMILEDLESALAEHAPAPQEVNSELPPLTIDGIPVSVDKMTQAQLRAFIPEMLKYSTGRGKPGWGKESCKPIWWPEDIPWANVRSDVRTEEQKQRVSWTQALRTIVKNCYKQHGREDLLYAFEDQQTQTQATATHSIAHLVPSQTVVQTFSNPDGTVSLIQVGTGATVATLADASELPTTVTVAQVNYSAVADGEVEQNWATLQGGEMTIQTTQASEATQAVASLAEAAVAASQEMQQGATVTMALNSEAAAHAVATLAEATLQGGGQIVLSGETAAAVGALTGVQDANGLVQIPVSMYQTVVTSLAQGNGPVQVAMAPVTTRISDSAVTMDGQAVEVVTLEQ
Sequence of Myc proto-oncogene protein (Homo sapiens) (P01106 whole entry, looked up): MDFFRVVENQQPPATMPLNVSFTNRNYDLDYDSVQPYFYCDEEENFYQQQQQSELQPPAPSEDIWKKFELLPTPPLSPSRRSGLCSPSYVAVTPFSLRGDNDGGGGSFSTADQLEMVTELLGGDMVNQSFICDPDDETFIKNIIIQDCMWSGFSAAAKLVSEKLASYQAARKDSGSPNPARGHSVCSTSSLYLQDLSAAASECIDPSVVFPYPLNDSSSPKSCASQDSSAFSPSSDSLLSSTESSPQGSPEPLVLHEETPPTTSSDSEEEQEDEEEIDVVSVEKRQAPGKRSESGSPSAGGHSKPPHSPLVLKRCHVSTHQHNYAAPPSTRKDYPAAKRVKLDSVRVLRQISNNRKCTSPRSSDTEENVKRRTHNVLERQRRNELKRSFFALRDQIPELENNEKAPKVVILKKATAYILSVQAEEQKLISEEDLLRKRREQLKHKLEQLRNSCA
Sequence of Cellular tumor antigen p53 (Homo sapiens) (P04637 whole entry, looked up): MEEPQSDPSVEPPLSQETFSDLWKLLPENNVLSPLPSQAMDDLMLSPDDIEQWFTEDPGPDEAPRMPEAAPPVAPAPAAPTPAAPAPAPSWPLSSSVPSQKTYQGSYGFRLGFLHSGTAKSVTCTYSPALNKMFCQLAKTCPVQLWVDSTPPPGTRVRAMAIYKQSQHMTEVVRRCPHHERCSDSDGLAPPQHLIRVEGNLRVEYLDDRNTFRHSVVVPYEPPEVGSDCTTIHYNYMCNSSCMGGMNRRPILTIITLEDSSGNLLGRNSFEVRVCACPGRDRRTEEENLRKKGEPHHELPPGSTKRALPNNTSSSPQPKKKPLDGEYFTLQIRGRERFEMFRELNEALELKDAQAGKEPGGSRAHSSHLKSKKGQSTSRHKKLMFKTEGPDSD

SMILES | outcome [1] | outcome [2] | outcome [3] | outcome [4] | outcome [5] | outcome [6] | AC50 [5] | outcome [7]
CCCCOC(=O)CCC(C)=O | inactive | inactive | inactive | inactive | inactive | inactive | – | –
C=CCOC(=O)c1ccc(C(=O)OCC=C)c(C(=O)OCC=C)c1 | inactive | inactive | inactive | inactive | – | inactive | 36.1 µM (active) | –
CC(=O)OCC=C(C)C | inactive | inactive | inactive | inactive | inactive | inactive | – | inactive
CC1(C)C(=O)N(CO)C(=O)N1CO | inactive | inactive | inactive | inactive | – | inactive | 26.1 µM (active) | inactive
CCN1CCCC1=O | inactive | inactive | inactive | inactive | inactive | inactive | – | inactive
[Cl][Sc]([Cl])[Cl] | inactive | inactive | inactive | inactive | inactive | inactive | – | inactive
CC1CCC(C(C)(C)S)C(=O)C1 (stereo not given) | inactive | inactive | inactive | inactive | inactive | inactive | – | inactive
OCCCc1ccccc1 | inactive | inactive | inactive | inactive | inactive | inactive | – | inactive
CCOC(=O)[C@H](O)[C@@H](O)C(=O)OCC | inactive | inactive | inactive | inactive | inactive | inactive | – | inactive
Cc1noc(NS(=O)(=O)c2ccc(N)cc2)c1C | inactive | inactive | inactive | inactive | inactive | inactive | – | inactive
Nc1ccnc(=O)[nH]1 | inactive | inactive | inactive | inactive | inactive | inactive | – | inactive
Cc1ccccc1CCO | inactive | inactive | inactive | inactive | inactive | inactive | – | inactive
Cc1cc(C)c(C=O)c(C)c1 | inactive | inactive | inactive | inactive | inactive | inactive | – | inactive
CC(C=O)c1ccccc1 (stereo not given) | inactive | inactive | inactive | inactive | inactive | inactive | – | inactive
CC(C)(O)Cc1ccccc1 | inactive | inactive | inactive | inactive | inactive | inactive | – | inactive
CC(C)CC(=O)OCc1ccccc1 | inactive | inactive | inactive | inactive | inactive | inactive | – | inactive

SMILES | outcome [1] | outcome [2] | outcome [3] | outcome [4] | outcome [5] | outcome [6] | AC50 [5] | outcome [7]
COC(C=C(C)CCC=C(C)C)OC | inactive | inactive | inactive | inactive | – | inactive | 59.2 µM (active) | inactive
CCC[Si](OC)(OC)OC | inactive | inactive | inactive | inactive | inactive | inactive | – | inactive
CC(=O)OC1CCCCC1C(C)(C)C (stereo not given) | inactive | inactive | inactive | inactive | inactive | inactive | – | inactive
Cc1cccc(C(C)(C)C)c1O | inactive | inactive | inactive | inactive | inactive | inactive | – | inactive
CC(=O)OC(C)c1ccccc1 (stereo not given) | inactive | inactive | inactive | inactive | inactive | inactive | – | inactive
C=C(C)C(=O)OCCOC(=O)C(=C)C | inactive | inactive | inactive | inactive | inactive | inactive | – | inactive
CC1CC(=O)CC(C)(C)C1 (stereo not given) | inactive | inactive | inactive | inactive | inactive | inactive | – | inactive
CCCCCOC(=O)CCCCC | inactive | inactive | inactive | inactive | inactive | inactive | – | inactive
CCc1occc(=O)c1O | inactive | inactive | inactive | inactive | inactive | inactive | – | inactive
COC(=O)[C@H](Cc1ccccc1)NC(=O)[C@@H](N)CC(=O)O (H-Asp-Phe-OMe) | inactive | inactive | inactive | inactive | inactive | inactive | – | inactive
CCC(C)c1ccccc1 (stereo not given) | inactive | inactive | inactive | inactive | inactive | inactive | – | inactive
O=C(O)c1ccc2c(c1)C(=O)OC2=O | inactive | inactive | inactive | inactive | inactive | inactive | – | inactive
CCCCC1CCC(=O)O1 (stereo not given) | inactive | inactive | inactive | inactive | inactive | inactive | – | inactive
CC1(C)CCC[C@]2(C)[C@H]3CC(=O)O[C@]3(C)CC[C@@H]12 | inactive | inactive | inactive | inactive | – | inactive | 30.3 µM (active) | inactive
COCC(=O)O | inactive | inactive | inactive | inactive | inactive | inactive | – | inactive
